Results reported in PubChem BioAssay (NCI).
Several values for one entry are separate records, joined by “and”; a condition that tells them apart may be missing. Identical values can stand only once. About 79,000 compounds went through this panel and 15% of them were active in at least one assay; those are over-represented in the sample as a whole. More than one record can exist for a structure, and the calls need not agree. Activity calls are given as the source filed them. No stated cut-off is given here; in the data, active means growth inhibition above about 70%; inactive means the rest.

Columns and labels:
[1] = NCI Yeast Anticancer Drug Screen. Data for the mec2-1 strain (AID 157); conditions: S. cerevisiae mec2-1 strain, stronger effect = higher value
Outline: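 Growth inhibition is read against vehicle-treated controls after compound exposure of the mec2-1 yeast strain, which is defective in DNA damage repair or cell cycle control.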

[2] = NCI Yeast Anticancer Drug Screen. Data for the rad14 strain (AID 159);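 further: 0% = growth of vehicle-treated control cultures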; conditions: S. cerevisiae rad14 strain growth inhibition, stronger effect = higher value
Outline: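 Readout: yeast growth inhibition, referenced to vehicle-only cultures. Strain bears a defined alteration in DNA damage repair.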

[3] = NCI Yeast Anticancer Drug Screen. Data for the sgs1 mgt1 strain (AID 161);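 further: 0% = growth of cultures given vehicle only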; conditions: S. cerevisiae sgs1 mgt1 strain, stronger effect = higher value
Outline: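 Growth of a repair-deficient yeast mutant was monitored after compound treatment and expressed as inhibition relative to vehicle-treated cultures.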

[4] = NCI Yeast Anticancer Drug Screen. Data for the CLN2oe strain (AID 163);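 further: 0% = growth of vehicle-only control cultures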; conditions: S. cerevisiae CLN2oe strain, stronger effect = higher value
Outline: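 Compound-treated yeast; growth vs vehicle ctrl = % inhibition. Genetically altered strain (cell-cycle control).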

[5] = NCI Yeast Anticancer Drug Screen. Data for the cln2 rad14 strain (AID 165);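 further: 0% = growth equal to vehicle treated cultures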; conditions: S. cerevisiae cln2 rad14 strain, stronger effect = higher value
Outline: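 Growth inhibition, relative to vehicle-treated controls, is the read-out. The test organism is a yeast strain with defined genetic alterations, cln2 rad14.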

[6] = NCI Yeast Anticancer Drug Screen. Data for the bub3 strain (AID 167); conditions: S. cerevisiae bub3 mutant strain, stronger effect = higher value
Outline: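 Part of a panel of yeast mutants defective in DNA damage repair or cell cycle regulation. Each strain is grown with compound, and inhibition is calculated relative to solvent-treated cultures.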

[7] = NCI Yeast Anticancer Drug Screen. Data for the wt2 strain (AID 169);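 further: 0% = growth of vehicle-treated yeast cultures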; conditions: S. cerevisiae wt2 strain growth inhibition, stronger effect = higher value
Outline: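 Compound exposure of yeast; growth compared with vehicle controls; inhibition reported.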

[8] = NCI Yeast Anticancer Drug Screen. Data for the mlh1 strain (AID 171);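 further: 0% = growth of vehicle-treated control cultures of the same strain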; conditions: S. cerevisiae mlh1 strain growth inhibition, stronger effect = higher value
Outline: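 Compounds are applied to a genetically altered yeast strain, and its growth is compared with that of vehicle-treated cultures to give percent inhibition.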

[9] = NCI Yeast Anticancer Drug Screen. Data for the sgs1 strain (AID 173);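 further: 0% = growth of vehicle-only control cultures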; conditions: S. cerevisiae sgs1 mutant, stronger effect = higher value
Outline: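 Compounds applied to genetically altered yeast; growth compared with vehicle-treated cultures to give % inhibition.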

[10] = NCI Yeast Anticancer Drug Screen. Data for the mlh1 rad18 strain (AID 175); conditions: S. cerevisiae mlh1 rad18 strain growth inhibition, stronger effect = higher value
Outline: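 Cells of a genetically altered yeast strain, deficient in DNA damage repair, were treated with compound. Their growth was then compared with that of vehicle-treated cultures to give inhibition.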

[11] = NCI Yeast Anticancer Drug Screen. Data for the rad18 strain (AID 177); conditions: S. cerevisiae rad18 mutant growth inhibition, stronger effect = higher value
Outline: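 Compounds are applied to a repair-deficient yeast strain, and growth is compared with that of vehicle-treated cultures to give percent inhibition.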

[12] = NCI Yeast Anticancer Drug Screen. Data for the rad52 strain (AID 147);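 further: 0% = growth of vehicle-treated control cultures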; conditions: S. cerevisiae rad52 mutant growth inhibition, stronger effect = higher value
Outline: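 DNA repair-defective yeast; compound exposure; growth scored against vehicle controls.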

[13] = NCI Yeast Anticancer Drug Screen. Data for the wt1 strain (AID 149);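 further: 0% = growth of vehicle-treated wt1 cultures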; conditions: S. cerevisiae wt1 strain (SPY 50644) growth inhibition, stronger effect = higher value
Outline: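 The wt1 strain was treated with compounds, and growth was compared with vehicle-treated cultures to give inhibition.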

[14] = NCI Yeast Anticancer Drug Screen. Data for the rad50EPP+ strain (AID 151);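 further: 0% = growth of vehicle-treated control cultures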; conditions: S. cerevisiae rad50 mutant strain, stronger effect = higher value
Outline: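 rad50EPP+ yeast treated with test compounds. Readout: growth vs vehicle control.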

[15] = NCI Yeast Anticancer Drug Screen. Data for the rad50 strain (AID 155);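 further: 0% = growth of vehicle-only cultures of the same strain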; conditions: S. cerevisiae rad50 strain growth inhibition, stronger effect = higher value
Outline: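 Cells are treated with compound, grown, and their growth is then scored against vehicle-only cultures of the same repair-deficient yeast strain.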

[16] = at 5.0 µM (retest, dose inferred, filed as 0.5)
[17] = at 50.0 µM (retest, dose inferred, filed as 5.0)

Measured: growth inhibition

Oc1[nH]c2ccccc2c1N=NC(=S)N1CCCCC1
inactive: [2]; at 1.2 µM 4% | [2]; at 3.7 µM -3% | [2]; at 11.0 µM 9% | [3]; [16] -8% | [4]; at 1.2 µM 2% | [4]; at 3.7 µM -4% | [4]; at 11.0 µM 20% | [5]; [16] 0% | [6]; at 1.2 µM -1% | [6]; at 3.7 µM 5% | [6]; [16] -18% | [6]; at 11.0 µM 15% | [7]; at 1.2 µM 5% | [7]; at 3.7 µM 6% | [7]; at 11.0 µM 13% | [8]; at 1.2 µM 4% | [8]; at 3.7 µM 4% | [8]; at 11.0 µM 16% | [9]; at 1.2 µM 14% | [9]; at 3.7 µM 16% | [9]; at 11.0 µM 28% | [10]; [16] 22% | [11]; at 1.2 µM 5% | [11]; at 3.7 µM 9% | [11]; at 11.0 µM 24%
active: [1]; at 100.0 µM 99% | [2]; at 33.0 µM 97% | [2]; at 100.0 µM 99% | [3]; [17] 99% | [3]; at 50.0 µM 87% | [4]; at 33.0 µM 98% | [4]; at 100.0 µM 99% | [5]; [17] 99% | [5]; at 50.0 µM 84.8% | [6]; at 33.0 µM 91% | [6]; [17] 99% | [6]; at 50.0 µM 90.3% | [6]; at 100.0 µM 96% | [7]; at 33.0 µM 94% | [7]; at 100.0 µM 99% | [8]; at 33.0 µM 96% | [8]; at 100.0 µM 98% | [9]; at 33.0 µM 99% | [9]; at 100.0 µM 99% | [10]; [17] 99% | [10]; at 50.0 µM 86.5% | [11]; at 33.0 µM 89% | [11]; at 100.0 µM 97%

CS(=O)(=O)OCCN(CCOS(C)(=O)=O)c1ccc(C=Nc2ccc(-c3csc(COc4ccccc4)n3)cc2)cc1
active: [12]; at 11.0 µM 76% | [12]; at 33.0 µM 96% | [12]; at 100.0 µM 93% | [13]; at 33.0 µM 90% | [13]; at 100.0 µM 91% | [14]; at 33.0 µM 94% | [14]; at 100.0 µM 93% | [15]; at 33.0 µM 93% | [15]; [17] 95% and 96% | [15]; at 50.0 µM 97% | [15]; at 100.0 µM 91% | [1]; at 33.0 µM 93% | [1]; [17] 96% | [1]; at 50.0 µM 98.2% | [1]; at 100.0 µM 91% | [2]; at 33.0 µM 95% | [2]; at 100.0 µM 94% | [3]; at 50.0 µM 84.8% and 97.7% | [4]; at 33.0 µM 93% | [4]; at 100.0 µM 90% | [5]; at 50.0 µM 85.3% and 95.8% | [6]; at 33.0 µM 91% | [6]; at 50.0 µM 84.5% and 96.2% | [6]; at 100.0 µM 88% | [8]; at 33.0 µM 94% | [8]; at 100.0 µM 92% | [9]; at 33.0 µM 93% | [9]; at 100.0 µM 92% | [10]; [17] 95% and 97% | [10]; at 50.0 µM 97.2% | [11]; at 11.0 µM 84% | [11]; at 33.0 µM 95% | [11]; at 100.0 µM 91%
81% (active) and 65% (inactive): [10]; [16]
-64% (inactive) and 98% (active): [3]; [17]
inactive: [12]; at 1.2 µM 15% | [12]; at 3.7 µM 29% | [13]; at 1.2 µM -30% | [13]; at 3.7 µM -33% | [13]; at 11.0 µM -8% | [14]; at 1.2 µM -2% | [14]; at 3.7 µM -11% | [14]; at 11.0 µM 49% | [15]; at 1.2 µM -29% | [15]; at 3.7 µM -5% | [15]; [16] 44% and 40% | [15]; at 11.0 µM 63% | [1]; at 1.2 µM -46% | [1]; at 3.7 µM -18% | [1]; [16] 33% and 34% | [1]; at 11.0 µM 41% | [2]; at 1.2 µM -25% | [2]; at 3.7 µM 14% | [2]; at 11.0 µM 59% | [3]; [16] -12% and 26% | [4]; at 1.2 µM 1% | [4]; at 3.7 µM 4% | [4]; at 11.0 µM 45% | [5]; [16] -2% and 25% | [6]; at 1.2 µM -36% | [6]; at 3.7 µM -16% | [6]; [16] -4% and 19% | [6]; at 11.0 µM 47% | [8]; at 1.2 µM -24% | [8]; at 3.7 µM -17% | [8]; at 11.0 µM 42% | [9]; at 1.2 µM 11% | [9]; at 3.7 µM 14% | [9]; at 11.0 µM 64% | [11]; at 1.2 µM 15% | [11]; at 3.7 µM 61%
-80% (inactive) and 96% (active): [5]; [17]
-73% (inactive) and 96% (active): [6]; [17]
